From PubChem BioAssay (NCI) come the findings set out here.

Assay in all cases: NCI-60 one-dose screen, 48 h (100 = growth as untreated, 0 = no growth, -100 = all killed)
Conditions in all cases: 10 µM unless noted

Test [1] has as its system SR leukemia.
The subject of test [2] is RPMI-8226 leukemia.
Test [3] deals with OVCAR-8 ovarian.
The subject of test [4] is OVCAR-5 ovarian.
The test system of test [5] is OVCAR-4 ovarian.
For test [6], the system named is SK-OV-3 ovarian.
In test [7] the test system is IGROV1 ovarian.
Test [8] relates to OVCAR-3 ovarian.
For test [9], the system named is HS 578T breast.
For test [10], the system named is NCI/ADR-RES ovarian.
Test [11] has as its system BT-549 breast.
Test [12] concerns MDA-MB-435 melanoma.
The test system of test [13] is SW-620 colon.
For test [14], the system named is HCT-116 colon.
Test [15] has as its system HCC-2998 colon.
Test [16] concerns KM12 colon.
Test [17] relates to T-47D breast.
For test [18], the system named is MCF7 breast.

Compounds without any hit were thinned out: in the full panel of roughly 83,000, 20% have a hit.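 The test compound was applied at a single concentration to cells in 96-well plates for 48 hours, and percent growth was recorded.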 A number with no mark means an inactive call. Active and inactive are the calls of the source. Rule for the calls: active = growth percent below 10; inactive = the rest.

Consider `CCC(C)C1NC(=O)C(CC(C)C)NC(=O)C(C)NC(=O)C(C(C)C)NC(=O)C(CCCCN)NC(=O)C(CC(C)C)NC(=O)C(C(C)C)NC(=O)[C@H](C)NC(=O)C(C(C)CC)NC(=O)C(CCCN=C(N)N)NC(=O)C(CCCCN)NC(=O)C(CCCN=C(N)N)NC(=O)C(CCCCN)NC(=O)C([C@H](C)CC)NC(=O)C(CCCCN)NC1=O` (some centres undefined), for which the growth in [1] was 2.37% (active); in [2], -35.5% (active); in test [3] it was 11.7%; in [4], 52.6%; in test [5] it was 18.4%; in test [6], 10.4%. The growth was 12.4% in [7]; 8.18% (active) in test [8]; 38.9% in [9]; 29.3% in [10]; 14.4% in test [11]; 11.2% in [12]. In addition, the growth was 19.6% in test [13], 3.67% (active) in test [14], 16.7% in [15] and -6.4% (active) in test [16].
Turning to `CCCCCCCCCC[N+](C)(C)N`, the growth in [1] is 72.7%; in test [2], 78.1%; in test [3], 88.1%; in [4], 101%; in test [5] it was 99.1%; in test [6], 99.4%. Further, the growth in [7] was 83.8%; in test [8], 100%; in [10], 112%; in [17], 96.7%; in test [11], 84.2%; in [12], 91.9%. Besides, the growth is 102% in test [13]; 98% in [18]; 95.5% in test [14]; 98.5% in [15]; 99.8% in [16].
In the case of `CC(=N\N=C(N)N)/C(=N/N=C(N)N)c1ccccc1`, the growth in [1] is 89.3%; in test [2], 91.7%; in test [3] it was 83.1%; in test [4] it was 96.1%; in [5] it was 79.2%; in test [6], 102%. Also, the growth in test [7] was 91.4%; in [8], 97.9%; in [10] it was 90.2%; in test [17], 60.8%; in [11], 88%; in test [12], 103%. Further, the growth in test [13] is 86.3%; in test [18], 18.9%; in [14], 80.4%; in test [15], 73.8%; in test [16], 70.4%.
For the compound `O=C(/C=C/c1ccc(Cl)cc1)c1ccc(Cl)cc1`, the growth in test [1] was 9.81% (active); in test [2], 13.7%; in test [3], 106%; in test [4], 104%; in test [5], 106%; in [6] it was 104%. Besides, the growth in [7] is 88.1%; in test [8], 89.7%; in test [10], 99.3%; in test [17], 114%; in test [11], 101%; in [12], 80.3%. The growth in test [13] is 88.8%; in [18], 16.9%; in test [14], 69.8%; in test [15], 92.7%; in test [16], 83.3%.
For `Cc1nc2c(nnn2-c2ccccc2)c2nc(-c3ccccc3)oc(=O)c12`, the growth was 105% in test [1]; 113% in [2]; 111% in [3]; 105% in test [4]; 115% in test [5]; 115% in [6]. Also, the growth in test [7] was 111%; in test [8], 117%; in test [9] it was 107%; in test [10] it was 112%; in [11], 105%; in test [12], 111%. The growth in test [18] is 92.3%; in [14], 101%; in test [15], 116%; in test [16], 118%.
For `CC(=O)Nc1ccc(C(=O)/C=C/c2ccc(N(C)C)cc2)cc1`, the growth in test [1] was 96.6%; in test [2] it was 102%; in test [3], 102%; in test [4] it was 106%; in test [5], 109%; in test [6] it was 101%. In addition, the growth is 95.4% in [7]; 105% in [8]; 101% in test [9]; 99.3% in test [10]; 101% in test [11]; 98.1% in test [12]. Also, the growth is 110% in test [13]; 78.3% in [18]; 102% in test [14]; 102% in [15]; 97.7% in [16].
For `COc1cc(-c2c3c(cn2CCN2CCCCC2)-c2oncc2CC3)cc(OC)c1OC`, the growth in test [1] was 92.5%; in test [2] it was 108%; in test [3], 101%; in test [4], 85.3%; in [5], 100%; in test [6], 93.7%. Besides, the growth in test [7] is 104%; in test [8], 113%; in test [9] it was 99.3%; in test [10], 97.3%; in [11], 105%; in test [12] it was 101%. Also, the growth is 95.2% in [13]; 91% in [18]; 89.5% in test [14]; 106% in test [15]; 107% in test [16].
In the case of `CCC(C)C1NC(=O)C(CCCCN)NC(=O)C(CCCCN)NC(=O)C(CC(C)C)NC(=O)C(CCCCN)NC(=O)C(C(C)CC)NC(=O)C(C(C)C)NC(=O)C(C(C)CC)NC(=O)C(CCCCN)NC(=O)C(CCCCN)NC(=O)C(C)NC(=O)C(CCCCN)NC(=O)C(CC(C)C)NC1=O` (centres undefined), the growth in [1] is 2.93% (active); in test [2], -17.4% (active); in test [3] it was 12.4%; in test [4] it was 67.3%; in [5] it was 23.2%; in test [6], 26.1%. Further, the growth is 24.4% in [7]; 10.6% in test [8]; 53% in test [9]; 58.7% in [10]; 35.5% in test [11]; 26.5% in test [12]. Besides, the growth is 10.7% in test [14], 23.2% in [15] and 6.18% (active) in test [16].
With `CC1(C)C(O)NC(Cl)=C(C#N)C1(C#N)C#N` (centres undefined), the growth is 119% in test [1]; 110% in test [2]; 103% in test [3]; 83% in test [4]; 107% in test [5]; 108% in test [6]. The growth was -10.9% (active) in test [7]; 229% in [8]; 103% in test [10]; 106% in test [17]; 104% in test [11]; 113% in [12]. Also, the growth in [13] is 102%; in test [18] it was 107%; in [14], 101%; in test [15], 90.4%; in test [16], 112%.
With `COc1cc(OC)c(NC(=O)n2ncc3cc(Nc4ncnc5ccccc45)ccc32)cc1Cl`, the growth is 89.6% in [1]; 101% in [2]; 110% in test [3]; 74.2% in test [4]; 99.8% in test [5]; 110% in test [6]. For the same compound, the growth is 56.4% in test [7]; 91.3% in [8]; 112% in [9]; 97.3% in test [10]; 78.1% in test [11]; 105% in test [12]. For the same compound, the growth was 98.1% in test [18], 101% in test [14], 89.7% in [15] and 104% in test [16].
For `S=C(N/N=C/c1cc(Cl)cc(Cl)c1)NC12CC3CC(CC(C3)C1)C2`, the growth in test [1] is 20%; in test [2] it was 73.8%; in test [3] it was 56.8%; in test [4] it was 85.7%; in test [5], 23.4%; in [6] it was 66.7%. Moreover, the growth in test [7] is 78.1%; in test [8] it was 58.2%; in test [10], 77%; in [17] it was -8.35% (active); in [11], 98%; in test [12] it was 78.4%. Besides, the growth was 73.8% in [13]; 82.5% in test [18]; 69.4% in test [14]; 115% in test [15]; 105% in test [16].
On to `C=CCSc1nnc(COc2ccc3c(C)c(Cc4ccccc4)c(=O)oc3c2C)o1`, for which the growth in test [1] is 77.7%; in [2], 99.9%; in test [3], 97.6%; in test [4] it was 104%; in test [5], 96.1%; in test [6] it was 108%. Moreover, the growth in test [7] is 112%; in [8], 108%; in [9], 94.5%; in test [10], 98%; in test [11], 100%; in [12], 103%. In addition, the growth is 99.2% in [13], 95.6% in [14], 104% in test [15] and 101% in [16].
For `CCCCN(CCCC)CC(O)CN(CC)CC` (centres undefined), the growth was 97% in test [1]; 97.4% in test [2]; 104% in test [3]; 95.3% in [4]; 97% in [5]; 99% in test [6]. In addition, the growth in test [7] was 100%; in [8] it was 113%; in test [10], 105%; in [17], 97.6%; in [11], 96.1%; in test [12], 92.2%. Besides, the growth in [13] was 99.3%; in [18], 96%; in test [14] it was 97%; in [15], 102%; in [16], 108%.
As to `CC(Br)c1nc2ccccc2cc1C(N)=O` (centres undefined), the growth in test [1] is 74.9%; in test [2], 100%; in test [3], 112%; in test [4] it was 108%; in [5] it was 109%; in test [6], 95.3%. Also, the growth in test [7] was 108%; in test [8] it was 105%; in test [10], 109%; in [17], 95.7%; in [11], 112%; in test [12] it was 112%. The growth is 110% in test [13]; 84.9% in test [18]; 106% in test [14]; 102% in test [15]; 105% in test [16].
Take `CCCCCCCCCCCCCCCCCCOP(=O)(O)O`: the growth in [1] was 103%; in [2], 100%; in test [3] it was 97.5%; in test [4], 103%; in [5] it was 117%; in test [6], 109%. Further, the growth is 110% in test [7]; 113% in test [8]; 108% in [10]; 106% in test [17]; 114% in test [11]; 101% in [12]. The growth is 91.3% in [13]; 101% in test [18]; 106% in test [14]; 108% in test [15]; 110% in test [16].
With `CCOC1=C(Cl)C(=O)C(OCC)=C(Cl)C1=O`, the growth was 87.7% in [1]; 105% in test [2]; 104% in [3]; 110% in test [4]; 105% in [5]; 93.5% in [6]. Further, the growth in [7] was 99.1%; in [8], 105%; in [10], 100%; in [17] it was 93.5%; in test [11], 114%; in test [12] it was 100%. In addition, the growth in [13] was 110%; in test [18], 99.5%; in [14] it was 113%; in [15], 91.2%; in test [16], 98.3%.
Take `CCOC(=O)c1ccc2n1CCCc1cnc(NC(C)=O)nc1-2`: the growth in test [1] was 101%; in [2] it was 99.1%; in test [3] it was 103%; in test [4], 94.1%; in [5], 104%; in [6], 106%. For the same compound, the growth is 107% in test [7]; 107% in test [8]; 99.6% in [9]; 108% in test [10]; 104% in test [11]; 102% in [12]. Besides, the growth in [18] is 101%; in test [14] it was 107%; in test [15], 122%; in [16] it was 109%.
Take `N=C(N)N=Nc1ccc(NN=C(N)N)cc1`: the growth was 108% in test [1]; 95.8% in test [2]; 94.4% in test [3]; 78.7% in test [4]; 100% in test [5]; 24% in test [6]. For the same compound, the growth was 99.8% in test [7]; 108% in [8]; 110% in test [10]; 97.3% in [17]; 88.9% in test [11]; 109% in [12]. Further, the growth in [13] was 38.3%; in test [18], 90.9%; in test [14], 85.9%; in test [15] it was 86.6%; in [16], 43.8%.
